# T cruzi growth-1: blocks T. cruzi growth in NIH3T3 culture | 77,000 compounds, 5.9% hits | inhibition, % at 8.34 µM | T. cruzi beta-gal in NIH3T3, GalScreen luminescence, 90 h;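 active means mean inhibition above about 93%, with at least 55% of replicates each passing it, limit read from the data, passing the limit was not always enough; inconclusive means only one of those two conditions holds; inactive means neither condition holds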
# C diff HTS: inhibitors of Clostridium difficile growth; Clostridium difficile clinical isolate growth, OD600, 24 h; hits give low values; growth activity, negative = inhibition, % at 16 µg/mL (by protocol); 86,000 compounds, 0.25% hits;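 active means mean growth activity at or below -80% and every replicate also at or below -80%; inconclusive means mean at or below -80% but some replicate above -80%; inactive means mean growth activity above -80%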;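 further: 0% = DMSO wells and -100% = levofloxacin 16 µg/mL wells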
# Pf Dd2 inh: blocks growth of Plasmodium falciparum Dd2 parasites; P. falciparum Dd2 growth, SYBR Green, 72 h; hits give low values; 94,000 compounds, 2.3% hits; activity change, % at 10 µM; in the data active means activity change below about -80%; inconclusive means no clear call, values can overlap the other calls
# T cruzi growth-2: blocks T. cruzi growth in NIH3T3 host cells; 5,600 compounds, 72% hits; inhibition, % at 8.35 µM; shares compounds with T cruzi growth-1; AID 651739; T. cruzi beta-gal in NIH3T3, GalScreen luminescence, 90 h;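 active means mean replicate inhibition above about 95% and at least 55% of replicates individually reaching it, limit read from the data; inconclusive means only one of the two criteria is met; inactive means neither criterion is met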
# T cruzi growth-3: inhibitors of T. cruzi proliferation. shares compounds with T cruzi growth-1. T. cruzi beta-gal in NIH3T3, GalScreen luminescence, 90 h. inhibition, % at 2.09 µM. 5,600 compounds, 21% hits. AID 651740;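 active means mean inhibition above about 95%, with at least 55% of replicates also reaching it, limit read from the data; inconclusive means meets just one of the two conditions; inactive means meets neither condition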;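 further: plate controls were neutral control median for no effect and positive control median for full effect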
# 3T3 cytotox: kills mouse NIH/3T3 fibroblasts. NIH/3T3 viability, CellTiter-Glo ATP luminescence, 90 h. cytotoxicity (signal decrease), % at 8.35 µM. shares compounds with T cruzi growth-1. 5,600 compounds, 14% hits;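 active means mean signal decrease across replicates above about 35% based on untreated-well scatter, with enough replicates individually passing, limit read from the data; inconclusive means no rule stated though some were filed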;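 further: 0% = median of neutral control wells and 100% = median of positive control wells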
# NIH3T3 tox 2: cytotoxicity in mouse NIH/3T3 fibroblasts; shares compounds with T cruzi growth-1; NIH/3T3 viability, CellTiter-Glo ATP luminescence, 90 h; inhibition, % at 24.9 µM; 5,600 compounds, 56% hits; AID 651744;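 active means mean loss of cell viability signal at or above a set limit, and enough replicates individually reaching it; inconclusive means meets only the mean limit or only the replicate share; inactive means meets neither condition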;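 further: 0% = median of neutral control wells and 100% = median of positive control wells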
# The depositor's hits bear a star; ? = inconclusive; nt = not tested or not shown. The list is not random: actives were taken first. Their share in the collection is about 6.8%.
SMILES,T cruzi growth-1,C diff HTS,Pf Dd2 inh,T cruzi growth-2,T cruzi growth-3,3T3 cytotox,NIH3T3 tox 2
C[C@@H]1CN([C@H](C)CO)C(=O)c2cc(C#Cc3ccccc3)cnc2O[C@H]1CN(C)C(=O)c1ccccn1,110.9*,-5.0,-23.9,101.2*,61.8,10.5,29.9*
Cc1ccc(S(=O)(=O)N(C)C[C@@H]2Oc3cc(C#Cc4ccncc4)ccc3S(=O)(=O)N([C@H](C)CO)C[C@H]2C)cc1,79.5,1.3,-79.2,nt,nt,nt,nt
CCCNC(=O)N1CC2(CCN(C)CC2)c2c(n(C)c3cc(OC)ccc23)[C@H]1CO,nt,-1.7,-57.0,nt,nt,nt,nt
C[C@@H]1CN([C@@H](C)CO)C(=O)Cc2cc(NC(=O)Nc3ccc(C(F)(F)F)cc3)ccc2O[C@H]1CN(C)S(=O)(=O)c1ccc(F)cc1,44.7,nt,-29.7,nt,nt,nt,nt
CC(C)NC(=O)Nc1cccc2c1O[C@@H](CN(C)S(=O)(=O)c1ccc(Cl)cc1)[C@@H](C)CN([C@@H](C)CO)C2=O,nt,-5.2,-7.0,nt,nt,nt,nt
COCC(=O)N1C[C@H]2[C@@H](c3ccccc31)[C@H](CO)N2C(=O)C1CC1,59.4,-8.0,-2.1,nt,nt,nt,nt
CCCC#Cc1ccc([C@H]2[C@H](CO)N3CCCCN(CC4CC4)C[C@@H]23)cc1,98.4*,13.5,-46.2,109.0*,43.1,?,105.2*
CCC(=O)N(CC)C[C@@H]1[C@@H](c2ccc(-c3ccccc3)cc2)[C@@H](CO)N1C(C)=O,nt,-4.2,-8.5,nt,nt,nt,nt
C/C=C/c1ccc(C2[C@@H]3CN(Cc4cccc(OC)c4)C[C@H]2N3)cc1 (stereo not given in full),nt,6.7,-19.4,nt,nt,nt,nt
CC=Cc1ccc2n(c1=O)C[C@H]1[C@H](CO)[C@@H](C(=O)Nc3ccc(-c4ccccc4)cc3)N(C)[C@@H]21 (mixture of isomers),90.1,18.5,nt,nt,nt,nt,nt
C[C@@H]1CN([C@@H](C)CO)S(=O)(=O)c2ccc(C3=CCCCC3)cc2O[C@@H]1CN(C)C(=O)c1ccccc1,107.7*,-1.8,-28.9,84.4,93.4,27.5,70.2*
C[C@H]1CCCCO[C@H](CN(C)Cc2ccc(Cl)c(Cl)c2)[C@@H](C)CN([C@@H](C)CO)C(=O)c2cc(NC(=O)NC3CCCCC3)ccc2O1,80.4,-3.1,-31.6,nt,nt,nt,nt
COCC(=O)N1[C@H](CO)[C@H](c2ccc(-c3cccc(F)c3)cc2)C12CN(C(=O)C1CC1)C2,nt,2.8,-26.7,nt,nt,nt,nt
CCCC#Cc1ccc([C@H]2[C@@H](CO)N3C(=O)CN(C(=O)CN4CCOCC4)C[C@H]23)cc1,nt,-0.6,24.8,nt,nt,nt,nt
C[C@@H]1CN([C@H](C)CO)S(=O)(=O)c2ccc(C3=CCCC3)cc2O[C@@H]1CN(C)Cc1cccnc1,74.0,2.0,-16.8,nt,nt,nt,nt
C[C@@H]1CCCCO[C@@H](CN(C)S(=O)(=O)c2ccc(F)cc2)[C@H](C)CN([C@H](C)CO)C(=O)c2cc(NC(=O)Nc3ccc(F)cc3)ccc2O1,100.0*,7.1,-81.6*,104.1*,91.4,12.3,-4.7
C[C@H]1CN([C@@H](C)CO)C(=O)Cc2cc(NC(=O)Nc3cccc4ccccc34)ccc2O[C@@H]1CN(C)CC1CC1,12.2,-3.1,-61.7,nt,nt,nt,nt
CCCC#Cc1ccc2c(c1)O[C@@H](CN(C)Cc1cccnc1)[C@H](C)CN([C@@H](C)CO)S2(=O)=O,121.9*,4.6,-38.7,99.2*,92.6,54.9*,106.8*
C[C@@H]1CN([C@@H](C)CO)C(=O)c2c(c3ccccc3n2C)-c2ccccc2CO[C@@H]1CN(C)Cc1ccc(C(F)(F)F)cc1,nt,9.9,-67.4,nt,nt,nt,nt
O=C(C[C@H]1C[C@@H]2c3cc(NC(=O)CC4CC4)ccc3O[C@@H]2[C@H](CO)O1)NCc1ccccc1,31.7,nt,-1.4,nt,nt,nt,nt
COc1ccc2c3c([nH]c2c1)[C@@H](CO)N(C(=O)Cc1ccccc1)CC31CN(C(=O)Nc2ccccc2F)C1,nt,4.7,-16.4,nt,nt,nt,nt
c1ncc(-c2ccc(C3[C@@H]4CN(Cc5ccc6c(c5)OCO6)C[C@H]3N4)cc2)cn1 (stereo not given in full),nt,-3.2,-31.8,nt,nt,nt,nt
C[C@@H]1CN([C@H](C)CO)C(=O)c2cc(NC(=O)Nc3ccccc3)ccc2O[C@H]1CN(C)Cc1ccc(C(F)(F)F)cc1,16.5,-1.5,-22.1,nt,nt,nt,nt
COc1ccc(S(=O)(=O)Nc2ccc3c(c2)C(=O)N([C@@H](C)CO)C[C@@H](C)[C@@H](CN(C)S(=O)(=O)c2ccc(F)cc2)OCCCC[C@@H](C)O3)cc1,79.4,17.7,-41.7,nt,nt,nt,nt
CN(C)C(=O)c1ccc(-c2ccc3c(c2)[C@@H]2[C@@H](CCN2C(=O)C2CCOCC2)[C@H](CO)N3C)cc1,96.6*,6.3,-15.0,105.6*,40.4,-5.5,11.5
SMILES,T cruzi growth-1,C diff HTS,Pf Dd2 inh,T cruzi growth-2,T cruzi growth-3,3T3 cytotox,NIH3T3 tox 2
C[C@@H]1CN([C@H](C)CO)C(=O)c2cc(NC(=O)Nc3ccc(C(F)(F)F)cc3)ccc2O[C@H]1CN(C)Cc1ccc(-c2ccccc2)cc1,122.5*,11.9,-9.9,88.9,?,84.0*,102.3*
CC=Cc1ccc2n(c1=O)C[C@H]1[C@H](CO)[C@@H](C(=O)N3CCCCC3)N(Cc3ccccc3)[C@@H]21 (mixture of isomers),36.6,4.7,-17.4,nt,nt,nt,nt
CCCC#Cc1ccc([C@H]2[C@@H](CO)N3CCCCN(S(=O)(=O)CC)C[C@@H]23)cc1,67.5,2.2,-23.5,nt,nt,nt,nt
COc1ccc2c3c([nH]c2c1)[C@H](CO)N(Cc1cccc(Cl)c1)CC31CCN(C)CC1,nt,-4.0,12.4,nt,nt,nt,nt
O=C(CC1CC1)Nc1ccc2c(c1)[C@H]1C[C@@H](CC(=O)N3CCCCC3)O[C@H](CO)[C@H]1O2,104.3*,-2.0,7.5,?,21.5,5.7,15.0
C[C@@H]1CN([C@H](C)CO)S(=O)(=O)c2ccc(C#Cc3ccccn3)cc2O[C@@H]1CN(C)CC1CC1,33.8,-8.9,-48.6,nt,nt,nt,nt
COc1ccc(NC(=O)Nc2ccc3c(c2)CC(=O)N([C@@H](C)CO)C[C@@H](C)[C@@H](CN(C)C)O3)cc1,nt,0.7,6.2,nt,nt,nt,nt
O=C([C@H]1[C@H](CO)[C@H]2Cn3c(cccc3=O)[C@H]2N1CC1CCCC1)N1CCc2ccccc2C1,24.3,-0.6,nt,nt,nt,nt,nt
C[C@H]1CN([C@@H](C)CO)C(=O)c2cc(-c3cccnc3)cnc2O[C@@H]1CN(C)C(=O)Nc1ccc2c(c1)OCO2,1.0,0.6,11.8,nt,nt,nt,nt
C[C@H](CO)N1C[C@H](C)[C@@H](CN(C)Cc2cccc(F)c2)Oc2cc(C#Cc3ccccn3)ccc2S1(=O)=O,116.8*,-3.4,-38.0,94.0,111.5*,-35.0,8.1
C[C@H]1CN([C@@H](C)CO)C(=O)c2cc(NC(=O)CCCN(C)C)ccc2O[C@@H]1CN(C)CC1CC1,-9.7,-1.3,14.3,nt,nt,nt,nt

# From PubChem
